# PubChem BioAssay
# Activity calls are given as the source filed them.
# Experiments:
# [1] = optical density shifts of acrAB sulA E. coli – strain DRC41, OD650, 48 h, E. coli filamentation inducer project, primary screen (AID 1152); details: higher = more signal, called active from +8 up or from −8 down;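 note: E. coli MC1000 strain DRC41 lacking acrAB efflux pump and sulA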
# [2] = probe aLefty1 binding on compound microarray – biochemical, small-molecule microarray, 635/667 nm fluorescence, primary screen (AID 1153); details: higher = more signal;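 note: score merges spot fluorescence with signal-to-noise ratio from the scanned slide images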
# [3] = plasmodial surface anion channel blockers, osmotic lysis – cell-based, P. falciparum Indochina, OD700, 1 h, primary screen (AID 1154); details: P. falciparum Indochina infected RBC osmotic lysis, higher = more signal, called active from +8 up or from −8 down
# [4] = plasmodial surface anion channel blockers, osmotic lysis – cell-based, P. falciparum Indochina, OD700, 2 h, primary screen (AID 1155);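 note: lysis reports solute entry through the parasite surface anion channel PSAC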; details: P. falciparum Indochina infected erythrocytes, higher = more signal, called active from +8 up or from −8 down
# [5] = changes in parasitized red cell lysis, either direction – P. falciparum Indochina, OD700, 3 h, PSAC antagonist project, primary screen (AID 1156); details: P. falciparum-infected erythrocytes, osmotic lysis, higher = more signal, called active from +8 up or from −8 down
# [6] = plasmodial surface anion channel blockers, osmotic lysis – cell-based, P. falciparum Indochina, OD700, 18 h, primary screen (AID 1157); details: P. falciparum Indochina infected erythrocytes, osmotic lysis OD700, 18 h; higher = more signal, called active from +8 up or from −8 down
# [7] = S6 kinase pathway phospho-S6 level changes – cell-based, A549, cytoblot, luminescence, serum-stimulated, primary screen (AID 1158); details: 5 h, higher = more signal;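 note: serum-stimulated A549 lung adenocarcinoma cells; signal is phosphorylated S6 detected by cytoblot immunostaining with HRP secondary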
# [8] = target: NADPH oxidase 2 (Homo sapiens) (UniProt P04839); assay: compounds shifting NOX2 Amplex Red fluorescence – cell-based, HEK293-NOX2, PMA-stimulated, NOX inhibitor project, primary screen (AID 1159); details: 45 min, higher = more signal, called active from +8 up or from −8 down; note: test concentration not given here
# [9] = target: NADPH oxidase 4 (Homo sapiens) (UniProt Q9NPH5); assay: compounds shifting NOX4 Amplex Red fluorescence – cell-based, HEK293-NOX4, tetracycline-induced, NOX inhibitor project, primary screen (AID 1160); details: HEK293-NOX4, Amplex Red H2O2 fluorescence, 45 min; higher = more signal, called active from +8 up or from −8 down
# [10] = target: NADPH oxidase 5 (Homo sapiens) (UniProt Q96PH1); assay: compounds shifting NOX5 Amplex Red fluorescence – cell-based, HEK293-NOX5, NOX inhibitor project, primary screen (AID 1161); details: HEK293-NOX5, ionomycin, 45 min, higher = more signal
# NADPH oxidase 5 (Homo sapiens), sequence (Q96PH1 whole entry, looked up): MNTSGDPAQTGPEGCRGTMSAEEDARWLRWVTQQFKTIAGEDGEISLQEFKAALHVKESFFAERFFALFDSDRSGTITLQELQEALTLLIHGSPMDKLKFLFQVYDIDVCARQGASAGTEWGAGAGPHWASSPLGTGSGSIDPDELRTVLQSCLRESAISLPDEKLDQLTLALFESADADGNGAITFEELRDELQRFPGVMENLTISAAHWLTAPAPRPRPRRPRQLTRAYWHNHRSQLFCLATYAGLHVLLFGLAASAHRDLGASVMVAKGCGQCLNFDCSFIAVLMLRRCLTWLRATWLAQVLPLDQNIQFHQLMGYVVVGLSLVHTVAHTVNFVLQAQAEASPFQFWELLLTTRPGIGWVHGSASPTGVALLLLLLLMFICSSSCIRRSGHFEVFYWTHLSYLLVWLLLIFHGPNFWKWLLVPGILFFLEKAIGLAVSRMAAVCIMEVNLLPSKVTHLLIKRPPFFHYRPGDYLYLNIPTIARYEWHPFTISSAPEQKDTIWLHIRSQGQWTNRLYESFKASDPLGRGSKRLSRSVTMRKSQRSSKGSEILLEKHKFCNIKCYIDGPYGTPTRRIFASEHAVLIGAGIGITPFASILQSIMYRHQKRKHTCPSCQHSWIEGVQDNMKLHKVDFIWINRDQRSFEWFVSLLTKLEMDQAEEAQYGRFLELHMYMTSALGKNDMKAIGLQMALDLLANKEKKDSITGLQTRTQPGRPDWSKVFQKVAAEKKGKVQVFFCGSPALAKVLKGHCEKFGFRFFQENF
# NADPH oxidase 4 (Homo sapiens), sequence (Q9NPH5 whole entry, looked up): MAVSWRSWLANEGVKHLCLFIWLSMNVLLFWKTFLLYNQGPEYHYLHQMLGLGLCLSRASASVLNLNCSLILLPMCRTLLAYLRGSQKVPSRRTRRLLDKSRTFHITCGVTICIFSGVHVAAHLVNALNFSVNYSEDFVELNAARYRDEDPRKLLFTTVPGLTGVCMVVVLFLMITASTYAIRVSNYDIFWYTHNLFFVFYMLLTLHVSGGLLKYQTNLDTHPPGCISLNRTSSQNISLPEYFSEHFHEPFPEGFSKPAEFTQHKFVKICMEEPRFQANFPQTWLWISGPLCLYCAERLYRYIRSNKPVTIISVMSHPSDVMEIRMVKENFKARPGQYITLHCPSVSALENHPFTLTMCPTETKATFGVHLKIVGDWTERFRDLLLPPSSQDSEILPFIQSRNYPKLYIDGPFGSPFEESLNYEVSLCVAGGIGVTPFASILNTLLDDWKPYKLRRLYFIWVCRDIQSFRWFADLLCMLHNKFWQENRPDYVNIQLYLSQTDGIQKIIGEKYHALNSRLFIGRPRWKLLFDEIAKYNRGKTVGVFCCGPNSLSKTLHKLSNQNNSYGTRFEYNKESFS
# NADPH oxidase 2 (Homo sapiens), sequence (P04839 whole entry, looked up): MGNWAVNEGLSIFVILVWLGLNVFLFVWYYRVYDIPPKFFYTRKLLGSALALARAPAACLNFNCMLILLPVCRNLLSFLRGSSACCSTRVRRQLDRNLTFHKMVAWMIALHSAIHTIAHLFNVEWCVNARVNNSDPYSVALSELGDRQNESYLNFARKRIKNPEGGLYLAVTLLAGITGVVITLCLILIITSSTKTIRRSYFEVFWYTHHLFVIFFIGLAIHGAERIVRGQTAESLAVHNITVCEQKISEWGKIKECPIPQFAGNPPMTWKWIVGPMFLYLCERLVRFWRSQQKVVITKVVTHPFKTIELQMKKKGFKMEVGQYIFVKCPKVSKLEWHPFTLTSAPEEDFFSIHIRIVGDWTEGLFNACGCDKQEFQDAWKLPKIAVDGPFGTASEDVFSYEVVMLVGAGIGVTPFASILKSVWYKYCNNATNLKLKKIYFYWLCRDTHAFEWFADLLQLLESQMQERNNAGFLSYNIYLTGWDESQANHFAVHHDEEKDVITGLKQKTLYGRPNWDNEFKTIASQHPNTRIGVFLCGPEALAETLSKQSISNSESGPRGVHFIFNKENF
SMILES,z-score [1],composite z-score [2],z-score [3],z-score [4],z-score [5],z-score [6],z-score [7],z-score [8],z-score [9],z-score [10]
CN(C)CCCCCCNC(=O)[C@@H]1C[C@@H]2C(=O)N[C@@H](CCCCN)C(=O)N2[C@@H]1c1cccc(OCCO)c1,-0.374 (inactive),2.74,1.59 (inactive),-0.644 (inactive),0.0026 (inactive),-2.47 (inactive),1.51,0.853 (inactive),0.7 (inactive),1.95
CC1(C)[C@@H]2CC(C(O)C3C=CC4C(=O)N(c5ccccc5)C(=O)C4N3Nc3ccccc3)=C[C@H]1C2 (stereo not given in full),-1.16 (inactive),-0.012,4.78 (inactive),0.741 (inactive),-0.343 (inactive),1.29 (inactive),-1.04,-1.47 (inactive),-2.94 (inactive),-3.08
O=C1c2ccccc2[C@](Cc2ccccc2I)(C(=O)NC2CC2)[C@H](c2ccc(CO)cc2)N1Cc1ccccc1,-0.102 (inactive),0.284,5.07 (inactive),0.602 (inactive),1.67 (inactive),0.181 (inactive),-0.132,-0.163 (inactive),-0.127 (inactive),-0.768
NCCCCCNC(=O)[C@@H]1C[C@@H]2C(=O)N[C@@H](Cc3ccccc3)C(=O)N2[C@@H]1c1cccc(OCCO)c1,-0.389 (inactive),-0.101,3.51 (inactive),0.418 (inactive),1.18 (inactive),0.351 (inactive),-0.0201,2.11 (inactive),-0.729 (inactive),0.832
CC(C)[C@@H](CO)NC(=O)[C@H]1[C@@H](c2ccccc2)N(c2ccccc2)O[C@@H]1C,1.6 (inactive),-0.151,0.785 (inactive),-0.0799 (inactive),-0.466 (inactive),-0.0146 (inactive),0.444,-0.982 (inactive),0.366 (inactive),0.153
C=C(COC)/C(=C/C[C@H](OC(=O)c1ccncc1)c1ccc(OCCO)cc1)c1cnc2ccccc2c1,-0.469 (inactive),0.062,20 (active),3.18 (inactive),1.47 (inactive),0.848 (inactive),0.123,-0.294 (inactive),-0.192 (inactive),-0.608
CC(C)N1C(=O)c2ccccc2[C@](C)(C(=O)NCc2ccccc2)[C@@H]1c1ccc(CO)cc1,-0.884 (inactive),-0.101,1.53 (inactive),0.349 (inactive),0.24 (inactive),0.645 (inactive),0.0331,-0.291 (inactive),-0.0216 (inactive),-0.54
CC(C)(C)C(=O)N[C@@H](c1ccc(Cl)cc1)[C@]1(C)C[C@H]1C1CCCCC1,-0.913 (inactive),1.06,0.671 (inactive),0.418 (inactive),0.0711 (inactive),0.887 (inactive),-0.191,-0.0125 (inactive),-1.05 (inactive),-0.0713
O=C1C2C=CC(C(O)c3c(F)cccc3Cl)N(Nc3ccccc3)C2C(=O)N1c1ccccc1 (stereo not given),-0.0623 (inactive),0.547,18.7 (active),3.73 (inactive),0.419 (inactive),1.93 (inactive),-0.458,-1.69 (inactive),-3.01 (inactive),-2.42
C=CCOC(=O)[C@H]1[C@@H]2C(=O)O[C@@H](c3ccccc3)[C@@H](c3ccccc3)N2[C@@H](c2ccc(OCCOC(=O)[C@H]3C[C@H]4C(=O)N[C@@H](CC(C)C)C(=O)N4[C@H]3c3ccc(O)cc3)cc2)[C@]12C(=O)Nc1ccc(I)cc12,-1.1 (inactive),0.0839,-0.414 (inactive),0.739 (inactive),-0.483 (inactive),0.47 (inactive),-0.182,1.82 (inactive),0.43 (inactive),0.982
COc1ccc(C(O)C2C=CC3C(=O)N(C)C(=O)C3N2N2CCCCC2)c2ccccc12 (stereo not given),-1.53 (inactive),0.517,1.24 (inactive),1.05 (inactive),1.01 (inactive),0.778 (inactive),-1.08,0.273 (inactive),-1.72 (inactive),1.03
CC(C)(C)OC(=O)CC[C@@]12N=C(c3ccc(OCCCO)cc3)O[C@@H]1c1ccccc1N(CCS(=O)(=O)c1ccccc1)C2=O,0.864 (inactive),0.334,30.9 (active),27.6 (active),3.49 (inactive),8.22 (active),1.84,-0.619 (inactive),0.801 (inactive),-2.14
O=C(O)[C@@]1(CCS(=O)(=O)c2ccccc2)COC(c2ccc(OCCCO)cc2)=N1,-0.513 (inactive),-0.0601,1.58 (inactive),-0.783 (inactive),-0.821 (inactive),-0.392 (inactive),-0.312,-0.0194 (inactive),0.85 (inactive),0.779
O=C1C2C=CC(C(O)C(c3ccccc3)c3ccccc3)N(n3cnnc3)C2C(=O)N1Cc1ccccc1 (stereo not given),-1.48 (inactive),0.169,2.36 (inactive),1.26 (inactive),-0.218 (inactive),0.949 (inactive),-0.429,0.67 (inactive),-2.83 (inactive),-0.766
C=CCNC(=O)[C@H]1[C@@H]2C(=O)O[C@@H](c3ccccc3)[C@@H](c3ccccc3)N2[C@@H](c2ccccc2OCCO)[C@]12C(=O)Nc1ccc(C#CC3=CCCCC3)cc12,0.748 (inactive),0.0919,3.01 (inactive),2.25 (inactive),0.407 (inactive),1.71 (inactive),0.142,1.38 (inactive),0.676 (inactive),1.75
COC(=O)[C@@]1(Cc2ccc(F)cc2)[C@H]2c3cc(C(=O)N(C)C)n(Cc4nc5ccccc5[nH]4)c3C[C@H]2CN1C(=O)c1ccccc1,-0.827 (inactive),-0.0297,20.5 (active),3.05 (inactive),1.13 (inactive),0.91 (inactive),-0.377,-0.0764 (inactive),0.32 (inactive),-2.06
COCC(=C=CC[C@@H](O)c1ccccc1OCCO)C[C@@H](O)c1cc(Cl)cc(Cl)c1O,-0.397 (inactive),0.086,20.5 (active),4.9 (inactive),0.392 (inactive),0.945 (inactive),0.35,-0.19 (inactive),-0.894 (inactive),-2.07
O=C1OCCC=C[C@H]2OC34C=CCN(CCN5CCOCC5)C(=O)[C@H]3N(CCCCCCO)C(=O)[C@@H]4C12 (stereo not given in full),0.36 (inactive),-0.286,0.683 (inactive),0.539 (inactive),0.835 (inactive),0.353 (inactive),-0.156,0.658 (inactive),-0.289 (inactive),1.67
CC(C)(C)OC(=O)CC[C@]12N=C(c3ccc(OCCCO)cc3)O[C@H]1c1ccccc1N(CCS(=O)(=O)c1ccccc1)C2=O,-1.59 (inactive),0.447,32.2 (active),28.5 (active),4.08 (inactive),8.71 (active),-0.321,-0.859 (inactive),1.12 (inactive),-1.06
COc1ccc(CCNC(=O)[C@@H]2c3ccccc3C(=O)N(C3Cc4ccccc4C3)[C@H]2c2ccc(CO)cc2)cc1,-0.483 (inactive),-0.0544,6.43 (inactive),0.65 (inactive),0.474 (inactive),0.183 (inactive),-0.484,-3.31 (inactive),-0.185 (inactive),-3.47
O=C1NC(=O)C2C1C=CC(C(O)c1ccccc1)N2Nc1ccc(Cl)cc1Cl (stereo not given),-1.87 (inactive),0.93,5.08 (inactive),-0.32 (inactive),-3.3 (inactive),-1.8 (inactive),0.726,-0.169 (inactive),-4.94 (inactive),-2.51
COC(=O)[C@@]1(Cc2ccccc2)[C@H]2c3cc(C(=O)N4CCCC4)n(Cc4cccc5ccccc45)c3C[C@H]2CN1C(=O)c1ccccc1,-1.22 (inactive),1.71,6.74 (inactive),1.43 (inactive),1.27 (inactive),1.3 (inactive),-0.503,0.586 (inactive),-0.237 (inactive),1.05
O=C1NCC(=O)N2[C@@H]1C[C@@H](C(=O)O)[C@H]2c1cccc(OCCO)c1,0.0481 (inactive),3.14,2.24 (inactive),1.34 (inactive),-1.22 (inactive),0.572 (inactive),0.863,0.313 (inactive),0.281 (inactive),1.62
